Screening data from PubChem.
Rows were chosen to be rich in hits. Some 5.7% of all compounds tested hit in one or more screens of this group.
Cdc25B inh – inhibitors of Cdc25B phosphatase catalytic domain, primary screen, biochemical, OMFP fluorescence | recombinant Cdc25B, OMFP fluorescence Ex485/Em525 | inhibition, %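 (compounds tested at 10 µM final in the well)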 | 0.1% of 65,000 active; in the data active = inhibition above about 50%
MKP-1 inh – MKP-1 phosphatase inhibitors, primary screen, biochemical, in vitro | Dual specificity protein phosphatase 1 (Homo sapiens), P28562 | 0.15% of 65,000 active | recombinant MKP-1, OMFP hydrolysis fluorescence | inhibition, %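 (compounds tested at a single concentration somewhere between 10 and 100 µM)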;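 active = inhibition above about 50%, limit read from the data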;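 note: 0% = DMSO max control wells and 100% = wells with enzyme stopped by NaOH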
Target sequence (P28562 whole entry, looked up): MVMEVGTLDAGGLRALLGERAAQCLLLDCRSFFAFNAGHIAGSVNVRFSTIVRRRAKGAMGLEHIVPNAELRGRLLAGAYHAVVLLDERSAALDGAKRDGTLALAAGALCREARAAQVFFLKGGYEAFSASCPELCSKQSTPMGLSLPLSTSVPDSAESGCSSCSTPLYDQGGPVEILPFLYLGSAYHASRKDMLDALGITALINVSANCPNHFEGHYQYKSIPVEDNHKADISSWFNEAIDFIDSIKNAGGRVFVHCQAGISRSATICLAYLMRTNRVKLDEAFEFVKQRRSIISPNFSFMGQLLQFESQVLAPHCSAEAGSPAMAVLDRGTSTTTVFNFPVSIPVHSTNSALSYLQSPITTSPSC
Hsp90 inh – tumor Hsp90 inhibitors, primary screen, cell lysate, fluorescence polarization, NCI-N417 lysate; Heat shock protein HSP 90-alpha (Homo sapiens), P07900; Cy3B-geldanamycin FP displacement; inhibition, % at 30 µM; 0.35% of 64,000 active;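 active = inhibition above 50%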;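 note: 0% = tracer plus lysate wells and 100% = tracer alone without lysate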
A340 absorber – compound light absorbance at 340 nm, profiling panel, artefact control, biochemical, MLSMR library, data from PS, PMK, MK assays. compound absorbance at 340 nm, fold over control. fold change at 10 µM. 65,000 tested, under 10 active;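 active = at 10 µM dose, initial 340 nm absorbance at least 2 fold that of control wells; inactive = change under 2 fold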;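 note: initial absorbance extrapolated from kinetic A340 decline of NADH oxidation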
Fluor 339 460 – intrinsic fluorescence of library compounds, ex339/em460 – biochemical, MLSMR library, data from DPM-DC assay, artefact control, profiling panel; compound autofluorescence, ex339/em460 nm, NADH buffer; stronger effect = higher value; 1 = no-compound wells, NADH background; fluorescence fold increase at 10 µM; 5.5% of 65,000 active; AID 709, 2007;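 active = at 10 µM, mean starting fluorescence two-fold or more over control wells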;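 note: signal is the first read of a kinetic run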
NADH coupling – inhibitors of PK/LDH coupling enzymes, profiling panel, artefact control, biochemical, MLSMR library | IC50, µM (top dose mostly 10 µM), for the others: at the top dose inhibition | coupled PK/LDH NADH assays, four targets | 0.02% of 65,000 active;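 active = single-dose screening hits from any of four coupled enzyme assays that gave an IC50 when retested across doses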;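 note: the DPM-DC format reads NADH fluorescence rather than 340 nm absorbance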
* = called active by the depositor; . = not tested or not shown.

SMILES	Cdc25B inh	MKP-1 inh	Hsp90 inh	A340 absorber	Fluor 339 460	NADH coupling
Cc1cc(C)c(NC(=O)C[C@H](CC(=O)O)c2cccc3ccccc23)c(C(=O)N2CCC3(CCCC3)CC2)c1	.	.	-1	.	.	.
CN1CC=C2C(C#N)=C(N)C(C#N)(C#N)C(CCc3ccccc3)C2C1 (configuration not stated)	2	22	2	1	2*	6%
Cc1cc(C)c2nc(-c3ccccn3)cc(C(=O)Nc3cc(C)on3)c2c1	5	11	-18	1.1	3.1*	13%
COc1ccc(CCNC[C@@H](O)c2ccc(O)cc2)cc1OC	.	.	0	.	.	.
CCC(=O)Nc1cc2nn(-c3ccc(OC)cc3)nc2cc1C	23	11	-5	1	3.8*	11%
COc1ccc(C)cc1-n1nnnc1SCC1CCCCO1 (configuration not stated)	-11	6	1	0.96	1	4%
COC(=O)c1ccc2c(=O)n(CCCCCC(=O)NCc3ccccn3)c(=O)[nH]c2c1	-17	13	4	1	2.5*	11%
CCOC(=O)C(C)Sc1nc(-c2ccc(OC)cc2)nc2c1c(=O)n(C)c(=O)n2C (configuration not stated)	-1	21	-1	1.1	2.2*	7%
O=c1[nH]c2cc3c(cc2cc1CN(CCCO)Cc1nnnn1Cc1ccc(F)cc1)OCO3	-16	27	-2	1.2	3.1*	17%
Cc1ccc(NC(=O)CSc2nnc(-c3ccc(S(=O)(=O)N4CCCC4)cc3)o2)cc1C	-6	53*	2	1.1	1.1	7%
Cc1cccc2cc(C(c3nnnn3C3CCCC3)N3CCOCC3)c(=O)[nH]c12 (configuration not stated)	6	-12	-1	1.1	1.3	8%
N#C/C(=C\c1ccc(O)c(O)c1)C(=O)NCCCNC(=O)/C(C#N)=C/c1ccc(O)c(O)c1	.	.	81*	.	.	.
Cc1c(CCC#N)c(N2CCN(C3CCCCC3)CC2)n2c(nc3ccccc32)c1C#N	24	-3	-2	1	1.1	3%
O=C(c1n[nH]c(=O)c2ccccc12)N1CCN(C2c3ccccc3-c3ccccc32)CC1	2	52*	90*	0.99	0.97	12%
COc1ccc(CNC(=O)c2cc3c(=O)n4ccccc4nc3n(Cc3ccco3)c2=N)cc1	12	-4	33	0.99	1.3	2%
C=CCn1c(C)nc2c(c1=O)c1nc3ccccc3nc1n2-c1ccc(C)cc1	-10	13	.	1.1	1	5%
Cc1ccc(OCC(=O)Nc2ccc(-c3nc4ncccc4o3)cc2)c(C)c1	-1	13	-3	1.2	2.2*	0%
CCN1CCN(c2cc(C)c3cc(NC(=O)c4cnccn4)ccc3n2)CC1	-1	2	-1	1.2	1	2%
COc1ccc(-c2c(C)oc3cc(O)cc(O)c3c2=O)cc1OC	-16	13	-4	1.1	1.1	3%
CCOc1cc(/C=N/n2cnnc2)ccc1O	-5	-10	-2	1.1	1.2	4%
CCN(CC)CCCCCCCCOC(=O)c1cc(OC)c(OC)c(OC)c1	.	.	0	.	.	.
CCOC(=O)c1cc2c(=O)n3ccccc3nc2n(CCOC)c1=NC(=O)C(C)(C)C	-14	12	.	1.1	2.3*	9%
CCCCN(C)C(=O)CCC(=O)Nc1ccc2nc(N3CCOCC3)cc(C)c2c1	-10	12	0	1.1	4.8*	10%
CCc1nc(-c2cc3ccc(C)cc3[nH]c2=O)no1	-4	30	-1	1.1	4.5*	10%
CCOC(=O)c1cc2c(=O)n3ccccc3nc2n(CCOC)c1=NC(=O)c1ccncc1	.	.	.	1.1	2.2*	3%
Cc1cc(NC(=O)c2cc(-c3cccs3)nc3ccccc23)no1	-14	3	-3	1.1	2*	5%
Cc1ccc2cc(CN(CC(C)C)C(=O)C3CCCO3)c(=O)[nH]c2c1 (configuration not stated)	0	5	-10	1	1.2	3%
